An excerpt weighted towards active compounds, which were near 1.6% of everything screened.
Imprint erasure = qHTS Assay for Compounds that Induce Erasure of Genomic Imprints | mouse ES Peg3-LacZ reporter, beta-gal luminescence, 40 h | Potency, µM (doses to about 60.7 µM), inactives show at the highest dose activity change, positive = activation, actives largely listed as activators | 110,000 compounds, 0.02% hits | AID 1948, 2009; also: potency is read from the fitted curve at half-maximal effect
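Readout: BetaGlo luminescence (5 min, room temp) for LacZ from the normally silent maternal Peg3 allele in female Peg3LacZ-Neo ES cells. Cells 300/well, 40 h, 37C, 5% CO2. Data normalized per plate to negative controls.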
UbGFP stabilizer = Ubiquitin-GFP Assay. Ubiquitin-GFP reporter cells, proteasome inhibition, GFP fluorescence; response scale: untreated = 0%, 10 µM MG-132 = 100%. Potency, µM (titrated, usually from 45.9 µM), inactives show at the top dose activation (GFP accumulation), hits mostly activators. 67,000 tested, under 10 active. AID 526, 2006; active = well fitted activation curve with a large enough effect, not every such curve was filed as active; inconclusive = small, poorly fitted or top-dose-only effect, or another doubt; inactive = no such curve, though single readings can be large or run the other way; also: potency is read from the fitted curve at half-maximal effect
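Proteasome block read as GFP accumulation: ubiquitin(G76V)-GFP U2OS cells exposed to compound (2.9 nM–46 uM) for 4 hr at 37 C. Normalization used untreated cells as 0% and 10 uM MG-132 as 100%; concentration-response curves fitted.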
Epigenetic mod = qHTS Assay for Epigenetic Modulators. mouse C127i GFP locus derepression, cytometry, 30 h. Potency, µM (titrated, usually from 46.1 µM), inactives show at the highest dose GFP derepression (activation). 68,000 compounds, 0.09% hits. AID 597, 2007; also: % of control where 0% means no effect
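Read-out is the number of GFP-positive cells, scored as fluorescent objects 20 to 120 um wide, reflecting derepression of a silenced CMV-GFP reporter in murine C127i cells after 30 h compound exposure at 37 C.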
p53ts 32C kill = qHTS Screen for Compounds that Selectively Target Cancer Cells with p53 Mutations: Cytotoxicity of p53ts Cells at the Permissive Temperature; H1299-p53A138V at 32C, ATP luminescence viability, 24 h; Potency, µM (highest dose often 46.1 µM), without a hit: top-dose activity change, negative = cytotoxicity, usual class: cytotoxic; 130,000 compounds, 0.93% hits;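 also: potency is read from the fitted curve at half-maximal effect; 0% = DMSO and -100% = full killing by reference compound; nearly all actives have a fitted effect of over 55% in size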
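ATP-content luminescence (ATPlite) read-out after 24 h compound exposure at 32C in H1299-p53A138V cells (600/well). Tested up to 46 uM. Normalized to DMSO (0%) and 100 uM tamoxifen (100% killing); Hill-fit AC50.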
HBB splice mod = qHTS Assay for Modulators of Hemoglobin Beta Chain Splicing | 65,000 compounds, 0.06% hits | HBB splicing reporter cell assay, activation; EGFP reporter with mutant IVS2-654 intron; response scale: normalised to 500 nM splice-correcting PNA | Potency, µM (highest dose often 46.1 µM), for inactives: top-dose activation, actives largely listed as activators | AID 925, 2007; also: potency is read from the fitted curve at half-maximal effect; 0% is about no effect
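Compounds were applied for 2 days to HeLa EGFP-654 cells, 500/well in Optimem with 2% FCS. The reporter's EGFP is disrupted by mis-splicing of beta-globin intron IVS2-654. Readout: summed well GFP fluorescence from 488 nm laser scanning; reference was 500 nM antisense […] 654 PNA.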
p53ts 39C kill = qHTS Screen for Compounds that Selectively Target Cancer Cells with p53 Mutations: Cytotoxicity of p53ts Cells at the Nonpermissive Temperature; H1299-p53A138V viability at 39C, ATP luminescence, 24 h; Potency, µM (series often up to 46.1 µM), inactives show at the highest dose activity change, negative = cell killing, actives largely listed as cytotoxic; 130,000 compounds, 1.5% hits; AID 902, 2007; also: potency is read from the fitted curve at half-maximal effect; % is scaled to controls: 0 for no effect and ±100 for the full control effect; nearly all actives have a fitted effect of over 55% in size
The depositor's hits bear a star; ? = inconclusive; . = not tested or not shown; [ ] = another dose, or the depositor's remark. Unless noted, calls follow the shape of the dose curve; as a rule, active = well fitted curve in the direction sought with a large enough effect; inconclusive = small, poorly fitted or top-dose-only effect, or another doubt; inactive = no such curve, though single readings can be large; an effect the other way counts as inactive or inconclusive.

SMILES | Imprint erasure | UbGFP stabilizer | Epigenetic mod | p53ts 32C kill | HBB splice mod | p53ts 39C kill
CCn1c(=O)c2sccc2n2c(CCCC(=O)N3CCN(c4cccc(Cl)c4)CC3)nnc12 | -6%[10.9 µM] | . | . | 5% | . | 18%
COc1ccccc1CNC(=O)c1cc2sccc2n1Cc1ccc(Cl)cc1 | -12%[10.9 µM] | . | . | 4% | . | -7%
Nc1ccc2oc(-c3cccc(Br)c3)nc2c1 | -63% | 5% | 0% | ? | 0% | ?
O=[N+]([O-])c1cccc(/C=N\Nc2ccc3ccccc3n2)c1O | -53%[10.9 µM] | -3%[9.17 µM] | 1%[9.22 µM] | 2.5µM* | 0%[9.22 µM] | 4µM*
CCOc1ccccc1N1CC(c2nc3ccccc3n2CCCOc2ccccc2OC)CC1=O (stereo unspecified) | -8%[10.9 µM] | . | . | -17% | . | -22%
Cc1cc(NC(=O)Nc2nnc(N(C)Cc3ccccc3)s2)ccc1Br | -10%[10.9 µM] | . | . | -9% | . | -27%
COc1ccc(-c2cc(C(=O)NCCc3ccccc3)c3c(-c4ccc(Cl)cc4)[nH]nc3n2)cc1 | -27%[10.9 µM] | . | . | 13µM* | . | 13µM*
CCc1ccc(NC(=O)CSc2ccc(-c3cccs3)nn2)cc1 | -9%[10.9 µM] | . | . | -4% | . | 3%
COC(=O)CNc1c(-c2ccccn2)nc2ccc(Br)cn12 | -90% | 17% | 2% | 16µM* | -7% | 13µM*
CC(C)OCCCNC(=O)CCCn1c(=O)[nH]c2ccsc2c1=O | -6%[10.9 µM] | . | . | -2% | . | 23%
O=C(O)c1cc(-c2ccc(C(F)(F)F)cc2)nc2n[nH]c(-c3ccccc3)c12 | -8%[10.9 µM] | . | . | ? | . | 10µM*
COc1ccccc1NC(=O)c1c(NCc2ccc(C)o2)sc2c1CCC(C)C2 (stereo unspecified) | -14%[10.9 µM] | . | . | ? | . | 15%
CN(C)c1ccc(-c2nc(N3CCNCC3)c3ccccc3n2)cc1 | -65% | -1% | 11%[9.22 µM] | 13µM* | 0% | 10µM*
Cc1ccc(NC(=O)c2ccc(NC(=O)N3CCSc4ncccc43)cc2)c(Cl)c1 | -12%[10.9 µM] | . | . | 10µM* | . | ?
CCOc1ccc(C2c3[nH]c4ccccc4c3CCN2C(=O)Cc2cccc(OCC)c2OCC)cc1 (stereo unspecified) | -8%[10.9 µM] | . | . | 5% | . | -8%
c1ccc(CNc2ccnc(-c3ccc4c(c3)OCO4)n2)cc1 | -15% | 2% | 2%[9.22 µM] | ? | 0% | ?
Cc1oc(-c2cccc(Cl)c2)nc1CS(=O)(=O)CC(=O)NCc1ccccc1Cl | -6%[10.9 µM] | . | . | -2% | . | -5%
Cc1cc(NC(=O)CSc2nnc(-c3ccc4c(c3)OCCO4)o2)no1 | -81% | -12% | 0% | 5µM* | -3% | 0.79µM*
O=C(Nc1ccc2oc(-c3cc(Br)ccc3Cl)nc2c1)c1cc2ccccc2o1 | -2%[10.9 µM] | . | . | ? | . | 5µM*
CN(C)c1ccc(Nc2nc(-c3cccnc3)cs2)cc1 | -87% | ? | 0% | 3.2µM* | -1%[0.0738 µM] | 3.2µM*
CN1c2ccc(Cl)cc2-c2nc(SCC(=O)NCc3ccccc3)ncc2S1(=O)=O | -4%[10.9 µM] | . | . | -3% | . | -8%
C=C1C(=O)O[C@@H]2[C@H]3O[C@]3(C)CCC=C(C)CC[C@@H]12 | -31% | 3% | -1% | 13µM* | . | 13µM*
Cc1ccc(S(=O)(=O)c2c(C)nn(C(C)(C)C)c2OC(=O)c2ccc(Br)o2)cc1 | -25% | -2% | 4% | 10µM* | 0% | -21%
CCCCC(=O)NCc1nc2cccnc2n1Cc1ccc(OC)cc1 | ? | . | . | 7% | . | -14%
CC1(C)CCC2=C(O1)c1ccccc1C(=O)C2=O | -79% | 6% | -2% | 5µM* | 0% | 5µM*
